Test results taken from the supplement of paper PMC13380429.

Experiments:
[1] = tested on: Vero E6 infected with SARS-CoV-2; assay: morphology score (similarity to uninfected cells); higher = more like uninfected cells; details: 24 h
[2] = tested on: Vero E6 infected with SARS-CoV-2; assay: SARS-CoV-2 infection rate relative to infected DMSO; higher = more infection, active = 60 or less; details: 24 h

Row | Structure (SMILES) | morphology score [1] | SARS-CoV-2 infection rate [2]
1 | CCN(CC)CCOC(=O)C(Cc1cccc2ccccc12)CC1CCCO1 (mixture of isomers) [naftidrofuryl] (10 µM) | 0.14 | 104% (inactive)
2 | O=C(Cc1cccc(OC(F)(F)F)c1)Nc1ccc(CCCCc2nnc(NC(=O)Cc3ccccn3)s2)nn1 (10 µM) | -0.0099 | 104% (inactive)
3 | CSCC[C@H](NC(=O)[C@H](CC(C)C)NC(=O)CNC(=O)[C@H](Cc1ccccc1)NC(=O)[C@H](Cc1ccccc1)NC(=O)[C@H](CCC(N)=O)NC(=O)[C@H](CCC(N)=O)NC(=O)[C@@H]1CCCN1C(=O)[C@H](CCCCN)NC(=O)[C@@H]1CCCN1C(=O)[C@@H](N)CCCN=C(N)N)C(N)=O [substance-P] (10 µM) | -0.0435 | 114% (inactive)
4 | CO[C@H]1C[C@H](O[C@@H]2/C(C)=C/C[C@@H]3C[C@@H](C[C@]4(CC[C@H](C)[C@@H](C5CCCCC5)O4)O3)OC(=O)[C@@H]3C=C(C)/C(=N/O)[C@H]4OC/C(=C\C=C\[C@@H]2C)[C@]43O)O[C@@H](C)[C@@H]1O [selamectin] (10 µM) | 0.602 | 71% (inactive)
5 | CCOc1ccc(C(=O)OCCN(CC)CC)cc1 [parethoxycaine] (10 µM) | 0.157 | 108% (inactive)
6 | CN(C)CCOC(=O)COc1ccc(Cl)cc1 [meclofenoxate] (10 µM) | -0.0664 | 90.5% (inactive)
7 | COC(=O)c1cc(OC)c2c(c1-c1c(C(=O)OC)cc(OC)c3c1OCO3)OCO2 [bifendate] (10 µM) | 0.0714 | 108% (inactive)
